This note sets out measurements from PubChem BioAssay (NCI).

Molecules are shown by their SMILES. This is part of a sample that, as a whole, favours compounds with a hit. Of some 83,000 tested, about 20% had one in any assay.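 Single-dose data. Exposure time 48 hours. Values below 10 considered active.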 A number with no mark means an inactive call. Active and inactive are the calls of the source.

Among the test systems are NCI-H23 lung; NCI-H322M lung; HOP-62 NSCLC; NCI-H460 lung; HOP-92 NSCLC; NCI-H522 lung; A549/ATCC NSCLC; 786-0 renal; COLO 205 colon; DU-145 prostate; K-562 leukemia; MALME-3M melanoma; MDA-MB-231 breast; RXF 393 renal; SF-268 CNS; SF-295 CNS; SF-539 CNS; UACC-257 melanoma; M14 melanoma; HCT-15 colon.
Holding throughout (experiment): NCI-60 one-dose screen, 48 h (100 = growth as untreated, 0 = no growth, -100 = all killed)
Settings in all cases: 10 µM unless noted

For the molecule `COc1ccc(CCN2C(=O)CCSC2=S)cc1OC`, the growth in the assay with NCI-H23 lung was 103%; in the assay on NCI-H322M lung, 101%; in the assay on HOP-62 NSCLC it was 97.5%; with NCI-H460 lung it was 102%; in the assay with HOP-92 NSCLC, 87%; with NCI-H522 lung, 48.3%. Also, the growth is 97.6% with A549/ATCC NSCLC; 44.2% in the assay with 786-0 renal; 114% in the assay with COLO 205 colon; 67.6% in the assay with DU-145 prostate; 80.9% in the assay on K-562 leukemia; 101% with MALME-3M melanoma. In addition, the growth with MDA-MB-231 breast was 106%; in the assay with RXF 393 renal it was 90.7%; in the assay with SF-268 CNS, 97.1%; with SF-295 CNS, 98.7%; with SF-539 CNS it was 89.7%; with UACC-257 melanoma, 96.6%. The growth with M14 melanoma is 105%; with HCT-15 colon it was 86.2%.
As for `COC(=O)C1=C(C)NC(C)=C(C(=O)OC)C(N2C(=O)CCC2=O)C1` (stereo not given), the growth with NCI-H23 lung was 96.8%; with NCI-H322M lung, 91.2%; with HOP-62 NSCLC it was 109%; in the assay on NCI-H460 lung, 101%; in the assay on HOP-92 NSCLC, 101%; in the assay with NCI-H522 lung, 7.93% (active). For the same molecule, the growth with A549/ATCC NSCLC is 77.6%; in the assay with 786-0 renal, 99.2%; in the assay with COLO 205 colon, 114%; in the assay on DU-145 prostate, 90.1%; in the assay on K-562 leukemia, 35.8%; with MALME-3M melanoma it was 80.8%. In addition, the growth in the assay with MDA-MB-231 breast is 95.8%; in the assay on RXF 393 renal, 104%; in the assay with SF-268 CNS it was 93.9%; with SF-295 CNS, 118%; in the assay with SF-539 CNS, 103%; with UACC-257 melanoma it was 66.5%. The growth in the assay on M14 melanoma is 85%; in the assay on HCT-15 colon it was 78.4%.
For `Nc1ccc(-c2nn3c(CCC(=O)c4nc5ncccc5[nH]4)nnc3s2)c(O)c1`, the growth in the assay on NCI-H23 lung was 83.1%; in the assay on NCI-H322M lung, 87.5%; in the assay with HOP-62 NSCLC, 85.7%; in the assay on NCI-H460 lung, 93.4%; with HOP-92 NSCLC, 85.4%; with NCI-H522 lung it was 81.2%. The growth was 89.6% in the assay with A549/ATCC NSCLC; 99.2% in the assay with 786-0 renal; 99.6% in the assay with COLO 205 colon; 96.5% with DU-145 prostate; 105% in the assay with K-562 leukemia; 93% in the assay with MALME-3M melanoma. The growth in the assay on MDA-MB-231 breast is 71.2%; with RXF 393 renal it was 84.9%; with SF-268 CNS, 73.5%; in the assay with SF-295 CNS, 97.1%; in the assay on SF-539 CNS, 89.1%; in the assay on UACC-257 melanoma it was 101%. The growth is 96.5% in the assay with M14 melanoma and 95.8% with HCT-15 colon.
On to `Nc1n[nH]c2ccc([C@@H]3Nc4ccc5[nH]ncc5c4[C@H]4[C@H]5CCC(C5)[C@H]43)cc12`, for which the growth in the assay on NCI-H23 lung is 31.4%; with NCI-H322M lung it was 42.7%; in the assay with HOP-62 NSCLC it was 35.7%; in the assay on NCI-H460 lung, 3.93% (active); in the assay with HOP-92 NSCLC, 33.7%; in the assay with NCI-H522 lung it was -21.4% (active). The growth with A549/ATCC NSCLC was 18.5%; in the assay on 786-0 renal, 24.1%; in the assay with COLO 205 colon it was 0.265% (active); with DU-145 prostate, 7.74% (active); with K-562 leukemia, 9.58% (active); with MALME-3M melanoma it was 52.2%. Also, the growth with MDA-MB-231 breast was 11.8%; with RXF 393 renal, 25.6%; in the assay with SF-268 CNS it was 25%; with SF-295 CNS, 14%; in the assay on SF-539 CNS, -15.8% (active); in the assay on UACC-257 melanoma it was 69.4%. Besides, the growth in the assay with M14 melanoma is 8.3% (active); in the assay with HCT-15 colon, 16.5%.
As for `O=C(/C=C/c1cccc(Cl)c1)OCc1ccc2cc1OCC#C/C=C\C#CCO2`, the growth in the assay on NCI-H23 lung is 102%; in the assay with NCI-H322M lung, 91.1%; with HOP-62 NSCLC, 100%; in the assay with NCI-H460 lung, 104%; in the assay with HOP-92 NSCLC it was 150%; in the assay on NCI-H522 lung, 83.2%. Further, the growth is 90.5% in the assay on A549/ATCC NSCLC; 100% with 786-0 renal; 106% with COLO 205 colon; 119% with DU-145 prostate; 81.9% in the assay on K-562 leukemia; 99.7% in the assay with MALME-3M melanoma. The growth is 90.7% in the assay on MDA-MB-231 breast; 101% with RXF 393 renal; 106% in the assay on SF-268 CNS; 109% in the assay with SF-295 CNS; 100% with SF-539 CNS; 88.8% with UACC-257 melanoma. In addition, the growth with M14 melanoma is 103%; with HCT-15 colon it was 102%.
Regarding `O=S1(=O)N(Cc2ccccc2)[C@@H](Cc2ccccc2)C2O[C@H]2[C@H](Cc2ccccc2)N1Cc1ccccc1` (stereo not given in full), the growth with NCI-H23 lung was 37.6%; in the assay on NCI-H322M lung it was 84.9%; in the assay on HOP-62 NSCLC it was 53.6%; in the assay on NCI-H460 lung it was 9.31% (active); in the assay on HOP-92 NSCLC, 114%; in the assay with NCI-H522 lung, 49.3%. For the same molecule, the growth with A549/ATCC NSCLC is 44.1%; in the assay with 786-0 renal it was 40.6%; in the assay on COLO 205 colon, 61.8%; in the assay on DU-145 prostate, 34.3%; with K-562 leukemia, 23.4%; in the assay with MALME-3M melanoma, 67.8%. Further, the growth with MDA-MB-231 breast is 24.2%; with RXF 393 renal, 45.2%; in the assay on SF-268 CNS, 57.8%; in the assay on SF-295 CNS, 38%; with SF-539 CNS it was 38.6%; in the assay on UACC-257 melanoma, 39.1%. In addition, the growth was 72.6% in the assay with M14 melanoma and 26.1% in the assay on HCT-15 colon.
For the molecule `CCOC(=O)C(CC(=O)O)=C(C(=O)OCC)C(=O)OCC`, the growth is 105% with NCI-H23 lung; 114% in the assay on NCI-H322M lung; 104% in the assay with HOP-62 NSCLC; 107% with NCI-H460 lung; 89.5% in the assay on HOP-92 NSCLC; 114% with NCI-H522 lung. In addition, the growth was 101% with A549/ATCC NSCLC; 115% in the assay on 786-0 renal; 121% with COLO 205 colon; 109% in the assay on DU-145 prostate; 106% in the assay with K-562 leukemia; 121% in the assay with MALME-3M melanoma. Further, the growth in the assay on MDA-MB-231 breast is 123%; in the assay with RXF 393 renal, 102%; in the assay on SF-268 CNS, 107%; with SF-295 CNS, 100%; in the assay with SF-539 CNS it was 102%; in the assay with UACC-257 melanoma, 100%. The growth in the assay on M14 melanoma was 115%; in the assay on HCT-15 colon it was 96.8%.
For `COc1ccc(N)c(-c2cc3c(c4c2[nH]c2ccc(OC)cc24)CCCC3)c1`, the growth in the assay on NCI-H23 lung is 91.2%; in the assay on NCI-H322M lung, 71.5%; in the assay on HOP-62 NSCLC, 70.4%; with NCI-H460 lung it was 83.1%; in the assay on HOP-92 NSCLC, 72.2%; in the assay with NCI-H522 lung, 57.1%. The growth was 64.1% with A549/ATCC NSCLC; 78.3% with 786-0 renal; 102% in the assay with COLO 205 colon; 83.7% with DU-145 prostate; 76.8% in the assay on K-562 leukemia; 108% in the assay with MALME-3M melanoma. For the same molecule, the growth with MDA-MB-231 breast is 77.6%; with RXF 393 renal, 87.1%; with SF-268 CNS it was 73.8%; in the assay on SF-295 CNS it was 88.8%; in the assay with SF-539 CNS, 98%; in the assay on UACC-257 melanoma it was 67.9%. In addition, the values for the growth in the assay on M14 melanoma and with HCT-15 colon were 78.5% and 58.6%, respectively.
